High-throughput results: PubChem BioAssay, National Center for Advancing Translational Sciences (NCATS)
Shown are actives, neighbours in structure and some others; about 1.2% of the full set was active somewhere.
gsp agonist: qHTS for Agonist of gsp, the Etiologic Mutation Responsible for Fibrous Dysplasia/McCune-Albright Syndrome: qHTS. gsp mutant cells, cAMP HTRF, 30 min. Potency, µM (doses to about 76.9 µM), inactives show top-dose activation (cAMP increase), actives largely listed as activators. 340,000 compounds, 0.13% hits; active = well fitted activation curve with a large enough effect; inconclusive = small, poorly fitted or top-dose-only effect, or another doubt; inactive = no such curve, though single readings can be large or run the other way; cell line not stated here;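 note: phosphodiesterase inhibitor Ro 20-1724 added with compounds to block cAMP breakdown; potency is the fitted concentration of half-maximal effect; nearly all actives have a fitted effect of over 60% in size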
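Cells stably selected in G418 were plated at 2000/well, grown 16-24 hr, then given compounds in DMSO with the PDE inhibitor […] (300 uM solution added) for 30 min at 37C; cAMP was read by HTRF.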
RXFP1 antagonist: qHTS Assay for Antagonists of the Relaxin Receptor RXFP1; Relaxin receptor 1 (Homo sapiens), Q9HBX9; HEK293-RXFP1, relaxin-stimulated cAMP HTRF, 30 min; active compounds read low; activity change, negative = inhibition, % at 57.5 µM; 350,000 compounds, 0.59% hits; AID 1259400, 2018;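 active = activity change of -60% or lower, but not beyond a set lower limit; inconclusive = change between -60% and -40%, or beyond the set limit; inactive = change above -40%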; note: % is set by controls: 0 for no effect and ±100 for the full control effect
Akt phos inh: HTS Assay for Inhibitors of Akt Phophorylation: Primary Screen; 360,000 compounds, 0.32% hits; Neuro2A IGF-stimulated pAkt S473 HTRF, 20 min; active compounds read low; activity change, % for hits at 50 µM; in the data active = activity change below about -80%; inconclusive = mostly about -51% to -80%; note: % is set by controls: 0 for no effect and ±100 for the full control effect
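Neuro2A cells in DMEM with 0.5% FBS, overnight at 37 deg C, given compound at single 50 µM final, then IGF (6 nM final) for 20 min at 37 deg C. Lysed; phospho-Akt Ser473 by HTRF after 24 h, 665/615 ratio.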
gsp antag: qHTS for Antagonists of gsp, the Etiologic Mutation Responsible for Fibrous Dysplasia/McCune-Albright Syndrome: qHTS; gsp-mutant cells, cAMP HTRF, 30 min; Potency, µM (highest dose often 76.9 µM), inactives show at the top dose activity change, negative = inhibition, hits mostly inhibitors; 340,000 compounds, 0.4% hits; calls by dose curve; cell line not stated here;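 note: intracellular cAMP measured with PDE inhibitor Ro 20-1724 present during compound exposure; potency is the fitted concentration of half-maximal effect; % is set by controls: 0 for no effect and ±100 for the full control effect; nearly all actives have a fitted effect of over 65% in size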
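G418-selected cells were plated in DMEM/10% FBS for 16-24 h at 37C, then treated with compounds plus the PDE inhibitor […] (300 uM solution added) for 30 min at 37C. Intracellular cAMP was measured by HTRF after 30 min lysis at room temperature.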
RXFP1 agonist: qHTS Assay for Agonists of the Relaxin Receptor RXFP1; Relaxin receptor 1 (Homo sapiens), Q9HBX9; HEK293T-RXFP1 cAMP TR-FRET, 30 min; response scale: percent of porcine relaxin response, buffer zero; Potency, µM (top dose mostly 57.5 µM), without a hit: at the highest dose activation, usual class: activators; 370,000 compounds, 0.3% hits; AID 2676, 2010; active = well fitted activation curve with a large enough effect; inconclusive = small, poorly fitted or top-dose-only effect; note: potency is the fitted concentration of half-maximal effect; % is set by controls: 0 for no effect and ±100 for the full control effect; nearly all actives have a fitted effect of over 60% in size
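HEK293T cells stably expressing RXFP1 were pretreated with the PDE4 inhibitor Ro 20174, exposed to compounds for 30 min at 37C, lysed, and cAMP was read by TR-FRET. Data normalized to buffer (basal) and 29 nM porcine relaxin (100%).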
Starred values were filed as active, the others as inactive; i = inactive; u = inconclusive; x = no result given; ! = not active in a repeat; [ ] = remark or other dose.

SMILES | gsp agonist | RXFP1 antagonist | Akt phos inh | gsp antag | RXFP1 agonist
O=S(=O)(Nc1cccc(-c2ccc(N3CCCCCC3)nn2)c1)c1ccc(F)cc1 | u | -76*! | i | u | 2%
Cc1ccc(C(=O)NC(=S)Nc2nc(-c3cccc([N+](=O)[O-])c3)cs2)c(Cl)c1 | -36%[15.4 µM] | -89* | i | 7% | 3%
CCn1c(SCc2ccccc2F)nc(=O)c2c(C(=O)OC)cc(C3CC3)nc21 | x | -102* | x | x | 0%
Cc1cc(C)cc(NC(=O)CN2C(=O)CCc3cc(S(=O)(=O)N4CCCCC4)ccc32)c1 | x | x | x | x | 1%
Cc1ccc(C)c(SCC(=O)Nc2cccc(S(=O)(=O)N3CCOCC3)c2)c1 | 49%[15.4 µM] | -2 | i | 3% | 2%
COc1ccc(OC)c(NC(=O)CN2C(=O)C3(OCCCO3)c3ccccc32)c1 | 20% | 0 | i | 7% | 1%
Cc1ccc(S(=O)(=O)N(C)C)cc1NC(=O)CSc1nncs1 | -6%[15.4 µM] | -22 | i | 0% | 8%
Cc1c(C)n(C)c2ccc(C(=O)NCCc3ccc(Cl)cc3)cc12 | x | -21 | x | x | 3%
COc1ccccc1NC(=S)NC1CCCCC1 | 20µM* | 13 | i | 1% | 3%
Cc1ccc(C(=O)CC(=O)c2ccccc2C)c(O)c1 | 6%[15.4 µM] | -25 | i | 14% | 0%
CN(C)CCCN(C(=O)c1ccc2c(c1)CCCC2)c1nc2ccc(Cl)cc2s1 | 24% | -77* | i | 14% | 1%
O=S(=O)(c1ccc(Br)cc1)N1CCCN(Cc2cccc(F)c2)CC1 | 5% | -20 | i | -7% | 0%
O=C(CN1C2CCC1CC(NC(=O)Nc1ccccc1)C2)NCc1ccco1 (centres undefined) | -34% | -11 | -107%* | 9% | 1%
Cc1sc2ncn(CC(=O)NCc3ccccc3)c(=O)c2c1C | u | -6 | i | 2% | 11%
O=C(c1ccc2c(c1)OCO2)N1CCC2(CC1)Oc1ccc(F)cc1C(=O)C21CC(c2cccnc2)=NO1 (centres undefined) | x | x | i | 35µM* | 0%
O=C(Oc1cccc(NC(=O)c2ccco2)c1)c1cccc(S(=O)(=O)N2CCCCC2)c1 | -4% | -3 | -116%* | -6% | 0%
CCCCc1ccc(NC(=S)N2CCN(c3ncccn3)CC2)cc1 | -12%[15.4 µM] | -26 | i | -5% | 1%
CC(C)(C)c1csc(NNC(=O)c2ccc(Br)cc2)n1 | 8%[15.4 µM] | -61* | i | -14% | 1%
Cc1ccc(NC(=O)c2cnc3sc(N4CCOCC4)nn3c2=O)cc1N(C)C | x | -13 | x | x | 4%
Cc1cccc(N2CCN(S(=O)(=O)c3c(C(=O)N4CCC(C)CC4)c(C)n(C)c3C)CC2)c1C | x | -8 | x | x | 1%
Oc1c(C=NCc2ccncc2)sc2ccccc12 | 8% | 7 | -103%* | -13% | 0%
CCOC(=O)c1cnc(-n2nc(C)cc2C)nc1Nc1ccc(O)cc1 | 2% | 6 | i | 11µM* | 0%
CCn1nc(-c2ccccc2)c(-c2ccccc2)c(C(=O)OCCOC)c1=O | x | -29 | x | x | -1%
Nc1ncnc2c1ncn2C1OC(CO)C(O)C1O (centres undefined) | 2% | 1 | i | 10% | 14µM*
CCn1c(NCc2cccc(Cl)c2)nc2ccccc21 | x | x | x | x | 0%
CN(C)S(=O)(=O)c1ccc(Cl)c(NC(=O)CN2CCN(Cc3ccc4c(c3)OCO4)CC2)c1 | 10% | 0 | i | 11µM* | 3%
CCCNCc1cc(Cl)c(OCC)c(Cl)c1 | 29% | 0 | i | 5% | -2%
